Hit rate of the full screen: of about 340,000 compounds, about 470 (0.14%) were called active. The sample holds actives, similar compounds and a random draw of the others, so the mix is not that of the screen.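 Rule for the calls: active = mean activation of 30% or more, with every replicate also reaching 30%; inconclusive = mean activation of 30% or more but some replicate falls short; inactive = the rest.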

The nature of this test: small molecules raising miR-122 sensor signal – cell-based, Huh7 psiCHECK-miR122, Renilla luciferase, single point, primary screen (AID 623901).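 Note: 0% = median of neutral control wells and 100% = median of positive control wells; higher luciferase signal means stronger suppression of miR-122 activity.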 The following applies: 48 h, at 12.5 µM, stronger effect = higher value.
For the compound `Cc1ccc(OCC(=O)Nc2cccc3c2CCCC3)cc1C`, the activation is -94.9% (inactive).

As to `O=c1c(-c2ccccc2)coc2c(CN3CCOCC3)c(O)ccc12`, the activation is 35.8% (active).

Regarding `COc1ccc(C(CCN(Cc2ccc(OC)c(OC)c2)C(=O)CCl)c2ccccc2)cc1` (stereo not drawn), the activation is 34.7% (active).

With `O=C(c1ccccc1F)N1C[C@H]2[C@@H](c3ccccc31)[C@@H](CO)N2C(=O)c1ccc(F)cc1`, the activation was -471% (inactive).

Regarding `COc1ccc(C(C#N)Nc2ccc(C)cc2)cc1` (stereo not drawn), the activation is 49.7% (active).

Turning to `O=C1c2ccccc2C2=Nc3ccccc3SC(c3ccccc3F)C12` (stereo not drawn), the activation was -162% (inactive).

Consider `COc1ccccc1-c1ccc2c(c1)O[C@@H](CN(C)C(=O)Nc1ccccc1)[C@H](C)CN([C@@H](C)CO)S2(=O)=O`, for which the activation is -1.07% (inactive).

For `CCC(=O)N(C)C[C@H]1Oc2ncc(C#C[C@@H](C)O)cc2C(=O)N([C@@H](C)CO)C[C@H]1C`, the activation was 2.8% (inactive).

Turning to `C[C@H]1CN([C@@H](C)CO)C(=O)c2cc(-c3cccc(F)c3)cnc2O[C@@H]1CN(C)Cc1cncnc1`, the activation is -0.0525% (inactive).

Turning to `C[C@@H]1CN([C@H](C)CO)S(=O)(=O)c2ccc(C#CCN(C)C)cc2O[C@@H]1CN(C)C(=O)CN(C)C`, the activation is 5.44% (inactive).

For the compound `N=c1c2c(-c3ccccc3)c(-c3ccccc3)n(Cc3ccccc3)c2ncn1CCCO`, the activation was 42.7% (active).

Consider `COCC(=O)N(C)C[C@H]1Oc2cc(C#CC(C)C)ccc2S(=O)(=O)N([C@H](C)CO)C[C@@H]1C`, for which the activation is -9.28% (inactive).

In the case of `CCCOC(=O)c1[nH]c2c(c1C)C(=O)CC(c1cccs1)C2` (stereo not drawn), the activation is -94% (inactive).

In the case of `COc1cccc(S(=O)(=O)N(C)C[C@@H]2Oc3cc(C4=CCCCC4)ccc3S(=O)(=O)N([C@H](C)CO)C[C@H]2C)c1`, the activation was 36.2% (active).

As to `O=C(Nc1cc(F)ccc1F)N1C[C@H]2[C@@H](c3ccccc31)[C@@H](CO)N2C(=O)c1ccccc1`, the activation is -133% (inactive).

For the compound `COc1ccc(C#Cc2cnc3c(c2)C(=O)N([C@H](C)CO)C[C@H](C)[C@H](CN(C)S(=O)(=O)c2ccc(F)cc2)O3)cc1OC`, the activation is 8.05% (inactive).

Regarding `COc1ccc(S(=O)(=O)Nc2ccc(F)cc2)c(C)c1C`, the activation is -231% (inactive).

For `C[C@H](CO)N1C[C@H](C)[C@@H](CN(C)C(=O)Cc2cccnc2)Oc2ncc(-c3ccncc3)cc2C1=O`, the activation was -1.97% (inactive).

With `COc1ccc(C)cc1S(=O)(=O)Nc1cc2c3c(c1)CCC(=O)N3CCC2`, the activation is -150% (inactive).

Consider `CCC(=O)N(C)C[C@@H]1Oc2cc(C#C[C@H](C)O)ccc2S(=O)(=O)N([C@H](C)CO)C[C@@H]1C`, for which the activation was 5.93% (inactive).

For `C[C@@H]1CN([C@H](C)CO)C(=O)c2cc(C#CC3CCCC3)cnc2O[C@@H]1CN(C)C(=O)C1CCC1`, the activation was -4.13% (inactive).

As for `C[C@@H]1CN([C@H](C)CO)C(=O)c2cc(-c3ccccc3F)cnc2O[C@H]1CN(C)C(=O)NC1CCCCC1`, the activation was -3.04% (inactive).

Regarding `Cc1ccc(S(=O)(=O)Nc2ccc3ncccc3c2)cc1`, the activation is -146% (inactive).

`C[C@@H]1CN([C@@H](C)CO)S(=O)(=O)c2ccc(-c3ccc(C(=O)N(C)C)cc3)cc2O[C@@H]1CN(C)C(=O)Cc1ccccn1`: the activation is -3.98% (inactive).

Consider `C[C@H](CO)N1C[C@H](C)[C@@H](CN(C)CC2CCOCC2)Oc2ncc(C#Cc3ccc(F)cc3)cc2C1=O`, for which the activation is 4.08% (inactive).

Turning to `CO[C@@H]1CN(C)C(=O)c2cc(NC(=O)C3CCOCC3)ccc2OC[C@H](C)N(C)C[C@H]1C`, the activation is 0.196% (inactive).

For `CCC(=O)N1C[C@H](C)[C@H](OC)CN(C)C(=O)c2ccc(NS(C)(=O)=O)cc2OC[C@H]1C`, the activation was 0.433% (inactive).

As for `C[C@@H]1CN([C@@H](C)CO)C(=O)c2cc(C3=CCCCC3)cnc2O[C@H]1CN(C)CC1CCOCC1`, the activation is -37.5% (inactive).

For the compound `CC1CCCCC1NC(=O)/C(C#N)=C/C=C/c1ccccc1[N+](=O)[O-]` (stereo not drawn), the activation was -102% (inactive).

For `COc1ccc(CNS(=O)(=O)c2cc(-c3cc(C)no3)ccc2C(C)C)cc1`, the activation was -200% (inactive).

`CCCC#Cc1ccc2c(c1)O[C@@H](CN(C)C(=O)c1cccnc1)[C@H](C)CN([C@H](C)CO)S2(=O)=O`: the activation was -14.9% (inactive).

Consider `C[C@H]1CN([C@@H](C)CO)S(=O)(=O)c2ccc(Br)cc2O[C@H]1CN(C)Cc1ccccn1`, for which the activation was 4.93% (inactive).

For the compound `CCC(=O)N(C)C[C@H]1Oc2ncc(C#Cc3cccnc3)cc2C(=O)N([C@H](C)CO)C[C@H]1C`, the activation is 6.77% (inactive).

In the case of `CC(C)CNS(=O)(=O)c1ccc(OCC(=O)Nc2ccc3c(c2)OCO3)c(Cl)c1`, the activation was -303% (inactive).

Consider `CC1=C(C)CC(C(=O)NNC(=O)c2ccccc2O)C(C(=O)O)C1` (stereo not drawn), for which the activation is -151% (inactive).

Consider `CCC(=O)Nc1ccc2c(c1)OC[C@H](C)N(C(=O)c1ccccc1F)C[C@@H](C)[C@H](OC)CN(C)C2=O`, for which the activation was -3.57% (inactive).

As for `Cc1ccc(-c2cnc3c(c2)C(=O)N([C@@H](C)CO)C[C@@H](C)[C@H](CN(C)Cc2ccccc2F)O3)cc1`, the activation is -34.6% (inactive).

As to `C[C@H](O)C#Cc1ccc2c(c1)O[C@@H](CN(C)Cc1cccnc1)[C@H](C)CN([C@H](C)CO)S2(=O)=O`, the activation was 0.774% (inactive).

Regarding `C[C@@H]1CN([C@@H](C)CO)S(=O)(=O)c2ccc(-c3cccc(C(=O)N(C)C)c3)cc2O[C@@H]1CN(C)C(=O)Nc1ccccc1`, the activation was -16.6% (inactive).

Turning to `C[C@H](O)C#Cc1ccc2c(c1)O[C@H](CN(C)Cc1cccnc1)[C@@H](C)CN([C@H](C)CO)S2(=O)=O`, the activation was -6.12% (inactive).

For the compound `C[C@H]1CN([C@@H](C)CO)C(=O)c2cc(Br)cnc2O[C@H]1CN(C)Cc1cccc(F)c1`, the activation was -14.9% (inactive).

For the compound `O=C(Cc1ccccc1)N1C[C@@H]2[C@H](c3ccccc31)[C@@H](CO)N2C(=O)Nc1ccc(F)cc1`, the activation is -92.3% (inactive).

Take `C[C@@H]1CN([C@H](C)CO)S(=O)(=O)c2ccc(C#CCC3CCCC3)cc2O[C@H]1CN(C)C(=O)CC1CC1`: the activation was -0.08% (inactive).

As to `COCCn1c(SCC(=O)c2[nH]c(C)c(C(C)=O)c2C)nc2ccccc2c1=O`, the activation is -272% (inactive).

In the case of `COc1ccc(OC)c(-n2cc3c(=O)n(C)c(=O)n(C)c3c2)c1`, the activation is -102% (inactive).

Turning to `CCCNC(=O)N(C)C[C@@H]1Oc2ncc(C#Cc3ccccc3F)cc2C(=O)N([C@@H](C)CO)C[C@H]1C`, the activation was 13.1% (inactive).

For the compound `CSc1nc(-c2ccccc2)nc(C(Cl)Cl)n1`, the activation was 42% (active).

Consider `CCC(=O)N(C)C[C@@H]1Oc2cc(C#C[C@H](C)O)ccc2S(=O)(=O)N([C@@H](C)CO)C[C@H]1C`, for which the activation is -2.5% (inactive).

These data come from PubChem BioAssay AID623901 (Broad Institute, 2012).
